Laboratory results reported in PubChem BioAssay (NCATS).
Values joined by “and” are separate entries in the source; they are usually repeats but may differ in a detail not shown here. Identical values can stand only once. Results filed as inconclusive are left out. Active and inactive are the calls of the source. Calls follow the shape of the dose curve; as a rule, active = well fitted inhibition curve with a large enough effect; inconclusive = small, poorly fitted or top-dose-only effect; inactive = flat fitted curve, though single readings scatter.

How the values were obtained:
[1] = test system: CRL-7250; experiment: Cytotoxic Profiling of Annotated Libraries Using Quantitative High-Throughput Screening (AID 1296008); conditions: Five cell lines viability, CellTiter-Glo ATP luminescence, 48-72 h; max response: active compounds read low; as to max response: % is scaled to controls: 0 for no effect and ±100 for the full control effect
How it was run: (§1)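 Cytotoxicity was measured as CellTiter-Glo ATP luminescence, read after 10 min at room temperature. Compound treatment of the cells lasted 48 or 72 hr at 37 degrees Celsius in a qHTS format.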

[2] = test system: HaCat; experiment: as above; conditions: Five cell lines viability, CellTiter-Glo ATP luminescence, 48-72 h; max response: active compounds read low
How it was run: as §1

[3] = test system: KB-3-1; experiment: as above; conditions: Five cell lines viability, CellTiter-Glo ATP luminescence, 48-72 h; max response: active compounds read low
How it was run: as §1

[4] = test system: NIH3T3; experiment: as above; conditions: Five cell lines viability, CellTiter-Glo ATP luminescence, 48-72 h; max response: active compounds read low
How it was run: as §1

[5] = test system: CRL-7250; experiment: qHTS assay to identify novel small-molecules to repurpose for Merkel cell carcinoma treatment (AID 1296009); conditions: MCC and control cell lines, CellTiter-Glo viability, 72 h; at 44.8 µM (top of the series) unless noted
How it was run: (§2)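 After compound transfer in DMSO, plates were kept 72 hr at 37 degree celsius. Luminescent ATP signal from CellTiter-Glo served as viability measure, normalized against DMSO and no-cell controls.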

[6] = test system: HACAT; experiment: as above; conditions: MCC and control cell lines, CellTiter-Glo viability, 72 h; at 44.8 µM (top of the series) unless noted
How it was run: as §2

[7] = test system: HEK293T; experiment: as above; conditions: MCC and control cell lines, CellTiter-Glo viability, 72 h; at 44.8 µM (top of the series)
How it was run: as §2

[8] = test system: MCC-13; experiment: as above; conditions: MCC and control cell lines, CellTiter-Glo viability, 72 h; series mostly up to 46 µM
How it was run: as §2

[9] = test system: MCC-26; experiment: as above; conditions: MCC and control cell lines, CellTiter-Glo viability, 72 h; series mostly up to 46 µM
How it was run: as §2

[10] = test system: MKL-1; experiment: as above; conditions: MCC and control cell lines, CellTiter-Glo viability, 72 h; series mostly up to 46 µM
How it was run: as §2

[11] = test system: HEK293; experiment: Cytotoxic Profiling of Annotated Libraries Using Quantitative High-Throughput Screening (AID 1296008); conditions: Five cell lines viability, CellTiter-Glo ATP luminescence, 48-72 h; max response: active compounds read low; as to max response: % is scaled to controls: 0 for no effect and ±100 for the full control effect
How it was run: as §1

[12] = test system: PAD; experiment: qHTS profiling for inhibitors of Plasmodium falciparum proliferation (AID 504749); conditions: P. falciparum in erythrocytes, SYBR Green DNA, 72 h; series mostly up to 28.7 µM
How it was run: (§3)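 Three-day growth assay of blood-stage parasites in erythrocytes (0.3% parasitemia, 2.5% hematocrit) at 37 C, 5% CO2, quantified by SYBR Green DNA staining after overnight detergent lysis.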

[13] = test system: PC15; experiment: as above; conditions: P. falciparum in erythrocytes, SYBR Green DNA, 72 h; series mostly up to 28.7 µM
How it was run: as §3

[14] = test system: PC49; experiment: as above; conditions: P. falciparum in erythrocytes, SYBR Green DNA, 72 h; series mostly up to 28.7 µM
How it was run: as §3

[15] = test system: SC27B; experiment: as above; conditions: P. falciparum in erythrocytes, SYBR Green DNA, 72 h; series mostly up to 28.7 µM
How it was run: as §3

[16] = test system: TAB109; experiment: as above; conditions: P. falciparum in erythrocytes, SYBR Green DNA, 72 h; series mostly up to 28.7 µM
How it was run: as §3

[17] = test system: TAB113; experiment: as above; conditions: P. falciparum in erythrocytes, SYBR Green DNA, 72 h; series mostly up to 28.7 µM
How it was run: as §3

[18] = test system: TAB165; experiment: as above; conditions: P. falciparum in erythrocytes, SYBR Green DNA, 72 h; series mostly up to 28.7 µM
How it was run: as §3

[19] = test system: W2; experiment: as above; conditions: P. falciparum in erythrocytes, SYBR Green DNA, 72 h; series mostly up to 28.7 µM
How it was run: as §3

[20] = test system: PC26; experiment: as above; conditions: P. falciparum in erythrocytes, SYBR Green DNA, 72 h; series mostly up to 28.7 µM
How it was run: as §3
Also: nearly all actives have a fitted effect of over 60% in size.
Potency is read from the fitted curve at half-maximal effect.

CCOC(=O)c1cncn1C(C)c1ccccc1 (stereo not given)
inactive: max response [1] 3.39% | outcome [1] | max response [2] -5.29% | outcome [2] | max response [3] 0.49% and 0.484% | max response [4] 1.83% and -0.636% | outcome [5] | outcome [6] | outcome [7] | Potency [8] | Potency [9] | Potency [10]

C[C@@H]1CC[C@H]2[C@@H](C)C(=O)O[C@@H]3O[C@@]4(C)CC[C@@H]1[C@]32OO4
active: Potency [11] 2370 nM
inactive: max response [1] -4.21% | outcome [2] | max response [3] -14.6% | max response [4] -3.92% | outcome [6] | Potency [8] | Potency [9] | Potency [10]

CN(C)CCc1c[nH]c2ccc(O)cc12
inactive: max response [1] 4.21% | max response [11] -2.05% | outcome [2] | max response [3] 2.29% | outcome [4] | outcome [6] inactive [at 92 µM] | Potency [8] | Potency [10]

CC(C)NCC(O)c1ccc(N)c(C#N)c1 (stereo not given)
inactive: Potency [12] | Potency [13] | Potency [14] | Potency [15] | Potency [16] | Potency [17] | Potency [18] | Potency [19] | max response [1] 3.52% | outcome [11] | max response [2] -0.104% | max response [3] -10.3% | max response [4] 2.77% | outcome [7] | Potency [8] | Potency [9] | Potency [10]

CNC(=O)NC(O)C(Cl)(Cl)Cl (stereo not given)
inactive: Potency [12] | Potency [13] | Potency [20] | Potency [14] | Potency [15] | Potency [16] | Potency [17] | Potency [18] | Potency [19] | max response [1] 2.85% | max response [11] 2.62% | outcome [2] | max response [3] 2.2% | max response [4] -0.697% | outcome [6] | Potency [8] | Potency [9] | Potency [10]

CCC1(c2ccccc2)CCC(=O)NC1=O (stereo not given)
inactive: Potency [12] | Potency [13] | Potency [20] | Potency [14] | Potency [15] | Potency [16] | Potency [17] | Potency [18] | outcome [1] | max response [11] -5.95% | max response [2] -1.76% | max response [3] -6.95% | max response [4] 4.7% | Potency [8] | Potency [9] | Potency [10]

CC(CC(C(N)=O)(c1ccccc1)c1ccccc1)N(C)C (stereo not given)
inactive: max response [1] -1.58% | outcome [11] | max response [2] -10.9% | outcome [4] | outcome [7] | Potency [8] | Potency [9] | Potency [10]

COCC(=O)N(c1c(C)cccc1C)C(C)C(=O)OC (stereo not given)
inactive: Potency [13] | Potency [20] | Potency [14] | Potency [15] | Potency [17] | Potency [19] | max response [1] 1.66% | max response [11] -19.3% | max response [2] 3.69% | max response [3] -13.6% | outcome [4] | Potency [8] | Potency [9] | Potency [10]

CC(C)(C)OC(=O)c1ncn2c1[C@@H]1CCCN1C(=O)c1c(Br)cccc1-2
inactive: Potency [12] | Potency [13] | Potency [20] | Potency [14] | Potency [15] | Potency [16] | Potency [17] | Potency [18] | outcome [1] | max response [2] 3.04% | max response [3] -1.12% | outcome [4] | outcome [5] | Potency [8] | Potency [9] | Potency [10]

NC(=O)CN1CCCC1=O
inactive: Potency [12] | Potency [13] | Potency [20] | Potency [14] | Potency [15] | Potency [16] | Potency [17] | Potency [18] | Potency [19] | outcome [1] | outcome [2] | max response [3] 4.93% | max response [4] -0.768% | outcome [5] | outcome [6] | outcome [7] | Potency [8] | Potency [9] | Potency [10]

COc1cc(C[C@@H](C)N)c(OC)cc1C
inactive: max response [1] -47.5% | max response [11] -43.2% | max response [3] -10.2% | max response [4] -23.9% | Potency [8] | Potency [9] | Potency [10]

O=C(N[C@H]1N=C(c2ccccc2F)c2cccc3c2N(CC3)C1=O)c1cc2ccccc2[nH]1
inactive: max response [1] 2.91% | max response [11] -7.34% | outcome [3] | max response [4] -0.0973% | Potency [8] | Potency [9] | Potency [10]

CN(C)C(=S)SSC(=S)N(C)C
active: Potency [12] 2000 nM | Potency [13] 3160 nM | Potency [20] 3790 nM | Potency [14] 11200 nM | Potency [15] 6310 nM | Potency [16] 1580 nM | Potency [17] 3980 nM | Potency [18] 2510 nM | Potency [19] 849 nM | Potency [1] 750 nM | Potency [11] 944 nM | Potency [4] 422 nM | Potency [9] 299 nM | Potency [10] 596 nM
inactive: max response [3] -0.0008%

O=C(NC(=O)c1c(F)cccc1F)Nc1cc(Cl)c(OC(F)(F)C(F)C(F)(F)F)cc1Cl (stereo not given)
active: Potency [17] 11200 nM
inactive: Potency [13] | Potency [20] | outcome [1] | outcome [2] | max response [3] 8.21% | max response [4] -16.1% | outcome [5] | outcome [6] | Potency [8] | Potency [9] | Potency [10]

CCOC(=O)C1(c2ccccc2)CCN(CCc2ccc(N)cc2)CC1
inactive: max response [1] -7.28% | max response [11] -24.8% | max response [2] -21.6% | max response [4] 2.24% | Potency [8] | Potency [9] | Potency [10]
